Screening results as filed in PubChem.
Bim-Mcl-1 – disrupts Bim peptide binding to human Mcl-1; Q07820; inhibition, % at 10 µM; Bead-based flow cytometry, Bim peptide-Mcl-1 binding; 190,000 tested, 0.1% active; in the data active = inhibition above about 40%;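 also: 0% = no compound tracer wells and 100% = peptide blocker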
Target sequence (Q07820 whole entry, looked up): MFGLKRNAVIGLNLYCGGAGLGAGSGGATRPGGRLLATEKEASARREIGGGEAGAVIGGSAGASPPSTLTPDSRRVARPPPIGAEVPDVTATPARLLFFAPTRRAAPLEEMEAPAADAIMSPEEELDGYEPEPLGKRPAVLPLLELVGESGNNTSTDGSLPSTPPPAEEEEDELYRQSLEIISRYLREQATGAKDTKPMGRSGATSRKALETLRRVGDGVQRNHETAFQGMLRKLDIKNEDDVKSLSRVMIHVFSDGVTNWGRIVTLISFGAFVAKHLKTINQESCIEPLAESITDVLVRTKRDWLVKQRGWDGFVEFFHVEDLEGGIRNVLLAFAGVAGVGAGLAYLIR
Mcl1 Noxa PPI – Mcl-1/Noxa interaction inhibition | Q07820 | TR-FRET Mcl-1/Noxa peptide binding, 2 h | inhibition, % at 21.7 µM | 220,000 tested, 1.5% active | AID 1022;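 active = compounds that cut the protein-peptide binding signal by more than 50% relative to plate controls in a single-dose test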;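 also: His-tagged Mcl-1 with rhodamine Noxa BH3 peptide and terbium anti-His antibody; 0% = Mcl-1 plus Noxa peptide wells and 100% = peptide-only wells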
MCL1-BIM inh – disrupts human MCL1 binding to BIM-BH3 peptide; Q07820; GST-MCL1 / FITC-Bim-BH3 fluorescence polarization; inhibition, % at 10.9 µM; 320,000 tested, 0.68% active; AID 2057;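 active = inhibition above the mean inhibition of all tested compounds plus 3 SD, set per campaign, cut at about 40% in these data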;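 also: 0% = DMSO wells and 100% = unlabeled Bim-BH3 peptide control; higher means more loss of mP so more displacement of Bim peptide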
Mcl1 Bid PPI – Mcl-1/Bid interaction inhibition | Q07820 | 220,000 tested, 0.97% active | inhibition, % at 21.7 µM | TR-FRET Mcl-1/Bid-Dy647 peptide binding, 1536-well;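 active = compounds that cut the binding signal by more than half at the single screening dose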;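 also: His-tagged Mcl-1 with europium anti-His antibody binding Bid BH3 peptide; 0% = Mcl-1 plus peptide wells and 100% = peptide-only wells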
* marks the source's active call; other numbers are inactive results; · = no result given. The list is not random: actives were taken first. Their share in the collection is about 2%.

SMILES	Bim-Mcl-1	Mcl1 Noxa PPI	MCL1-BIM inh	Mcl1 Bid PPI
CCOc1cc(C2CC(=O)NC(SCC)=C2C#N)ccc1O (stereo unspecified)	3	25	6	-12
CCOC(=O)C(=CNNc1cccc(Cl)c1)C(=O)OCC	·	52*	-2	-30
CN1CCc2c(sc(NC(=O)c3ccco3)c2C(N)=O)C1	·	·	2	·
CCOc1ccc(/C=C/C(=O)Nc2ccc(N3CCOCC3)cc2)cc1	0	-5	-6	101*
CC(C(=O)O)n1nc2ccccc2n1 (stereo unspecified)	-2	26	1	71*
O=C(C1CCC1)N1CCCc2cc(S(=O)(=O)N3CCN(c4ccccc4)CC3)ccc21	·	·	-2	·
Cc1ccc(C)c(-n2cc[nH]c2=S)c1	-4	22	12	11
CN(CC(=O)Nc1cccnc1)S(=O)(=O)c1ccccc1	-2	-1	3	64*
c1coc(C2=Nc3cccc4cccc(c34)N2)c1	8	33	24	-58
CCC(=O)c1ccc(OCC(=O)Nc2ccccc2N2CCCCC2)cc1	·	·	13	·
O=C(CNc1ccc(Br)cc1)c1ccc(Br)s1	·	·	8	·
CCOC(=O)Cc1csc(SCC(=O)N(CC(C)C)c2c(N)n(Cc3ccccc3)c(=O)[nH]c2=O)n1	·	·	-4	·
Cc1ccc(S(=O)(=O)NC(C(=O)Oc2ccc3ccc(=O)oc3c2)c2ccccc2)cc1 (stereo unspecified)	-6	7	-7	-15
COc1cc(/C=C(/C#N)c2nc3ccccc3[nH]2)ccc1OCC(=O)Nc1ccccc1C(C)C	16	34	-1	59*
CCOc1ccccc1-n1nnnc1SCC(=O)NC(=O)NCc1ccco1	2	53*	4	-83
CC(=O)c1sc(-c2ccc(Cl)cc2)cc1N	·	3	3	56*
Nc1ccc(-c2nc3ccc([N+](=O)[O-])cc3[nH]2)cc1	2	51*	2	-20
CC1CCC(=C(C#N)c2nc(-c3cc4ccccc4oc3=O)cs2)CC1 (stereo unspecified)	0	10	5	-16
O=[N+]([O-])c1ccc2[nH]c(O)c(N=Nc3ccc(F)cc3)c2c1	·	·	-3	·
CN1CCc2c(sc3c2C(=O)NC(c2cccc(OC(=O)c4cccs4)c2)N3)C1 (stereo unspecified)	-1	58*	-70	-6
COc1ccccc1N(CCC#N)C(=O)CSc1nnc2ccccn12	·	·	-7	·
Cc1cccc(C)c1NC(=O)CSc1nc(COc2ccccc2)nc2ccccc12	10	0	28	59*
Cc1cc(C)nc(NC(=O)c2c(-c3c(Cl)cccc3Cl)noc2C)n1	-3	-10	3	-24
Cc1ccc(C(=O)NNC(=O)c2ccc3ncccc3c2)cc1	50*	-4	·	-9
O=C1/C(=C/c2ccc(N3CCOCC3)o2)SC(=Nc2ccccc2)N1CCc1c[nH]c2ccccc12	-21	38	-104	-63
SMILES	Bim-Mcl-1	Mcl1 Noxa PPI	MCL1-BIM inh	Mcl1 Bid PPI
CCOc1ccc2nc(N3C(=O)/C(=C/c4ccc(Cl)cc4)NC3=S)sc2c1	-5	86*	·	93*
CCOC(=O)c1nnc(-c2ccc(C)cc2)nc1Sc1ccc(Cl)cc1	1	-9	8	55*
CCOc1ccc(S(=O)(=O)NCCC(=O)N(C)CC(=O)Nc2ccc(N3CCOCC3)cc2)cc1	·	·	3	·
Cc1ccc2nc(N3CC(=O)Nc4ccccc43)nc(-c3ccccc3)c2c1	15	10	-4	97*
CC(C)CNC(=O)C(=O)NNC(=O)C1CCCCC1	3	1	5	-19
COc1ccc2[nH]c(O)c(N=NC(=O)Cc3cccs3)c2c1	·	61*	32	-55
CCOc1ccc(-c2nnc(-c3ccccc3)n2-c2ccccc2)cc1	3	-122	2	61*
N#Cc1ccsc1NC(=O)CN1CCN(c2ccccc2)CC1	0	43	6	-13
Cc1ccc(S(=O)(=O)C(CCC(=O)N2CCOCC2)S(=O)(=O)c2ccc(C)cc2)cc1	1	100*	12	-15
